Unmarked numbers belong to inactive results. Inconclusive results are not listed. A call without a number means that no potency is given here. The source made the active and inactive calls. Unless noted, calls follow the shape of the dose curve; as a rule, active = well fitted cell-killing curve with a large enough effect; inconclusive = small, poorly fitted or top-dose-only effect; inactive = flat fitted curve, though single readings scatter.
How the values were obtained:
[1] = Cell Viability - LYMP2-025 (AID 976); also: series mostly up to about 92 µM
In short: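 CellTiter-Glo luminescence (cellular ATP) after 24 h compound exposure at 37 C; LYMP2-025 human lymphoblastoid cells, 2500/well, complete medium. Tetraoctylammonium bromide positive control. AC50 by Hill equation fit of qHTS concentration-response.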

[2] = Cell Viability - LYMP2-002 (AID 977); also: series mostly up to about 92 µM
In short: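 Human lymphoblastoid cells, 2500/well, complete medium; 5 h 37 C settle; compound 24 h 37 C; CellTiter-Glo, 30 min RT; luminescence. Decrease in ATP = cytotoxicity; AC50 via Hill equation.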

[3] = Cell Viability - LYMP2-006 (AID 978);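 also: series mostly up to about 92 µM; cells exposed to compound for 24 hours; nearly all actives have a fitted effect of over 60% in size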
In short: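 qHTS, 1536-well; 2500 cells/well, 5 hr 37 C; cpd 24 hr 37 C; CellTiter-Glo 30 min RT; luminescence. Tetraoctylammonium bromide pos. ctrl. AC50 via Hill eqn.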

[4] = Cell Viability - LYMP2-007 (AID 979);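 also: cells exposed to compound for 24 h before reading; nearly all actives have a fitted effect of over 60% in size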
In short: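 qHTS cytotoxicity: 2500 cells/well, 5 hr 37 C settle, compound 24 hr 37 C, CellTiter-Glo 30 min RT, luminescence. Decrease in ATP = toxicity. AC50 by standard Hill equation; tetraoctylammonium bromide positive control.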

[5] = Cell Viability - LYMP2-008 (AID 980); also: nearly all actives have a fitted effect of over 60% in size
In short: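 Luminescent ATP read-out (CellTiter-Glo, 30 min RT) after 24 hr compound exposure at 37 C of human lymphoblastoid cells in complete medium. Decrease in ATP taken as cytotoxicity; AC50 derived by standard Hill fit of qHTS concentration-response data.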

[6] = Cell Viability - LYMP2-010 (AID 981);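 also: cells exposed to compound for 24 hours at 37 °C; nearly all actives have a fitted effect of over 55% in size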
In short: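 qHTS cytotoxicity, 1536-well: 2500 cells/well, 5 hr settle, 24 hr compound at 37 C, CellTiter-Glo 30 min RT, luminescence read. Decrease in ATP = toxicity; AC50 via standard Hill equation. Positive control tetraoctylammonium bromide.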

[7] = Cell Viability - LYMP2-014 (AID 983); also: series mostly up to about 92 µM; nearly all actives have a fitted effect of over 50% in size
In short: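 2500 cells/well, 5 hr 37 C; cpd 24 hr 37 C, complete medium; CellTiter-Glo 30 min RT, luminescence; ATP loss = toxicity; AC50 via Hill eqn; tetraoctylammonium bromide positive control.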

[8] = Cell Viability - LYMP2-018 (AID 985); also: nearly all actives have a fitted effect of over 50% in size
In short: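 2500 cells/well; 5 hr 37 C; cmpd 24 hr 37 C, complete medium; CellTiter-Glo 30 min RT; luminescence. Tetraoctylammonium bromide positive control. AC50 via Hill fit.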

[9] = Cell Viability - LYMP2-022 (AID 987); also: nearly all actives have a fitted effect of over 55% in size
In short: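 Luminescent ATP read-out (CellTiter-Glo, 30 min, RT) after 24 hr, 37 C compound exposure of 2500 human lymphoblastoid cells/well in complete medium. Cytotoxicity taken as concentration-dependent ATP loss; AC50 from standard Hill equation.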

[10] = Cell Viability - LYMP2-026 (AID 989); also: nearly all actives have a fitted effect of over 50% in size
In short: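 qHTS cytotoxicity: 2500 cells/well, 5 hr 37 C, compound 24 hr 37 C, CellTiter-Glo 30 min RT, luminescence. Tetraoctylammonium bromide positive control. AC50 via standard Hill fit.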

[11] = Cell Viability - LYMP1-002 - Assay at 24 hr (AID 993)
In short: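 CellTiter-Glo luminescence (intracellular ATP) after 24 h compound exposure, 37 C, in LYMP1-002 human lymphoblastoid cells; decreased ATP taken as cytotoxicity. AC50 from standard Hill fit of concentration-response curves.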

[12] = Cell Viability - LYMP1-002 - Assay at 40 hr (AID 994); also: nearly all actives have a fitted effect of over 60% in size
In short: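 qHTS cytotoxicity; 2500 cells/well, 5 hr 37 C settle, compound 40 hr 37 C. CellTiter-Glo, 30 min RT, luminescence (ATP). Concentration-response, Hill fit → AC50. Pos. ctrl tetraoctylammonium bromide.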

[13] = qHTS Assay for Identification of Small Molecule Inducers of Hypoxia Response (AID 2120; active = well fitted curve in the direction sought with a large enough effect in the signal ratio, with a control signal flat, not every such curve was filed as active; the % refers to the signal ratio)
In short: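 Read-out: CCF4 FRET emission ratio 460nm/530nm (excitation 405nm), converted to %Activity, with AC50 fitted across a compound titration. ME-180 cells carried an HRE-driven beta-lactamase reporter; compound exposure 17 h, 37 degrees C.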

[14] = biological target: Estrogen receptor (Homo sapiens) (UniProt P03372); test: qHTS assay for small molecule antagonists of estrogen receptor alpha signaling (AID 588513; active = well fitted curve in the direction sought with a large enough effect in the signal ratio, with a control signal flat, not every such curve was filed as active; the % refers to the signal ratio)
Sequence of Estrogen receptor (Homo sapiens) (P03372 whole entry, looked up): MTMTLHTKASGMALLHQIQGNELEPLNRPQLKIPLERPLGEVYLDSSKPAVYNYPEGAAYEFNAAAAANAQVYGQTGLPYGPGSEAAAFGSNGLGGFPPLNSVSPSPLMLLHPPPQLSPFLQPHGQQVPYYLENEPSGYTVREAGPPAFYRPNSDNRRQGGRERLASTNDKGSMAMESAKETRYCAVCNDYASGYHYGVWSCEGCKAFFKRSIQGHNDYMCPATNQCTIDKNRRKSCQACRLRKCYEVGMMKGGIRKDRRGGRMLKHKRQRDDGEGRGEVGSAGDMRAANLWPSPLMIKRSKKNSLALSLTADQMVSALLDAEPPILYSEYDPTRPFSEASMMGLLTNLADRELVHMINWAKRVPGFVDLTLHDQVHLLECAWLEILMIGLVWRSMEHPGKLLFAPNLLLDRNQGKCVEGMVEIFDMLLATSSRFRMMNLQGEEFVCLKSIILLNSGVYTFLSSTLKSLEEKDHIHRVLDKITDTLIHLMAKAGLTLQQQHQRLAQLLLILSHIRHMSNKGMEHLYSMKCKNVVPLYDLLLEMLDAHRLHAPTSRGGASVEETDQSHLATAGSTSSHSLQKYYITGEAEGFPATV
In short: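 Beta-lactamase reporter, antagonist mode, HEK 293 GripTite cells; 0.5nM E2 stimulus, 18 h, 37 C; CCF4 dye 2 h RT; fluorescence. IC50 and efficacy from Hill fits, normalized to E2 and DMSO.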

[15] = biological target: Estrogen receptor (Homo sapiens) (UniProt P03372); test: qHTS assay for small molecule agonists of estrogen receptor alpha signaling (AID 588514; calls by dose curve; also: nearly all actives have a fitted effect of over 70% in size; also: potency is read from the fitted curve at half-maximal effect)
In short: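 Read-out: CCF4 fluorescence from a beta-lactamase reporter in ER-alpha-UAS-bla HEK 293 cells after 18 hrs of compound exposure at 37 C. Normalized to 20 nM 17-beta-estradiol (100%) and DMSO (0%).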

[16] = Cell Viability - LYMP2-012 (AID 982);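 also: cellular ATP by luciferase luminescence where a drop means cytotoxicity; cells exposed to compound for one day before reading; nearly all actives have a fitted effect of over 55% in size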
[17] = Cell Viability - LYMP2-016 (AID 984);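 also: cells exposed to compound for 24 hours at 37 °C; nearly all actives have a fitted effect of over 55% in size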
In short: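 qHTS, 1536-well: 2500 LYMP2-016 cells/well, 5 hr 37 C, compound added, 24 hr 37 C, CellTiter-Glo 30 min RT, luminescence. Tetraoctylammonium bromide positive control. AC50 via Hill fit.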

[18] = Cell Viability - LYMP2-020 (AID 986)
In short: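 qHTS, 2500 cells/well; 5 hr then 24 hr compound exposure, 37 C; CellTiter-Glo luminescence after 30 min RT; ATP decrease taken as cytotoxicity; AC50 via Hill equation; tetraoctylammonium bromide positive control.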

[19] = Cell Viability - LYMP2-024 (AID 988); also: nearly all actives have a fitted effect of over 60% in size
In short: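 ATP-based luminescence (CellTiter-Glo, 30 min RT) after 24 h compound exposure at 37 C of 2500 lymphoblastoid cells/well; decrease in ATP taken as cytotoxicity. qHTS concentration-response fitted to standard Hill equation for AC50.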

| Structure (SMILES) | Potency [1] | Potency [2] | Potency [3] | Potency [4] | Potency [5] | Potency [6] | Potency [7] | Potency [8] | Potency [9] | outcome [10] | Potency [11] | Potency [12] | outcome [13] | outcome [14] | Potency [15] | Potency [16] | Potency [17] | Potency [18] | Potency [19] |
| --- | --- | --- | --- | --- | --- | --- | --- | --- | --- | --- | --- | --- | --- | --- | --- | --- | --- | --- | --- |
| ClC/C=C/CCl | inactive | inactive | inactive | inactive | inactive | inactive | inactive | inactive | inactive | inactive | inactive | inactive | inactive | inactive | inactive |  |  |  |  |
| CCOC(=O)OCC | inactive | inactive | inactive |  | inactive | inactive | inactive | inactive | inactive | inactive |  | inactive | inactive | inactive | inactive | inactive | inactive | inactive | inactive |
| Fc1ccccc1 | inactive | inactive | inactive | inactive |  | inactive |  | inactive | inactive |  |  | inactive | inactive | inactive | inactive | inactive | inactive | inactive | inactive |
| CCc1ccccc1O | inactive | inactive | inactive |  | inactive | inactive | inactive | inactive | inactive | inactive | inactive | inactive | inactive | inactive | inactive | inactive | inactive | inactive | inactive |
| CC(C)Nc1ccccc1 | inactive | inactive | inactive | inactive |  | inactive | inactive | inactive | inactive | inactive | inactive | inactive | inactive | inactive | inactive |  | inactive | inactive | inactive |
| Cc1cccc2ccccc12 | inactive | inactive | inactive | inactive |  | inactive | inactive | inactive | inactive | inactive | inactive | inactive | inactive | inactive | inactive | inactive | inactive | inactive | inactive |
| Nc1cccc(O)c1 | inactive | inactive | inactive | inactive |  | inactive | inactive | inactive | inactive | inactive | inactive | inactive | inactive | inactive | inactive | inactive | inactive | inactive | inactive |
| ICCc1ccccc1 | inactive | inactive | inactive | inactive | inactive |  | inactive | inactive | inactive |  | inactive | inactive | inactive | inactive | inactive | inactive | inactive | inactive | inactive |
| CC(C)=CCC/C(C)=C/C=O | inactive | inactive | inactive | inactive | inactive | inactive | inactive | inactive | inactive | inactive | inactive | inactive | inactive | inactive | inactive |  | inactive | inactive | inactive |
| O=C(O)c1ccc(Cl)c(Cl)c1 | inactive | inactive | inactive | inactive | inactive | inactive |  |  | inactive | inactive | inactive | inactive | inactive | inactive | inactive | inactive | inactive | inactive | inactive |
| CCCCN(CCO)CCCC | inactive | inactive | inactive |  | inactive | inactive | inactive | inactive | inactive | inactive | inactive | inactive | inactive | inactive | inactive | inactive | inactive | inactive | inactive |
| NC(N)=S | inactive | inactive | inactive |  | inactive | inactive | inactive | inactive | inactive | inactive | inactive | inactive | inactive | inactive | inactive | inactive | inactive | inactive | inactive |
| O=[N+]([O-])c1ccc2nc[nH]c2c1 | inactive | inactive | inactive |  | inactive | inactive | inactive | inactive | inactive | inactive | inactive | inactive | inactive | inactive | inactive | inactive | inactive | inactive | inactive |
| C=CCCCCCC | inactive | inactive | inactive |  | inactive | inactive | inactive | inactive | inactive | inactive | inactive | inactive | inactive | inactive | 12.6 µM (active) | inactive | inactive | inactive | inactive |
| O=C1C=CCCC1 | inactive | inactive | inactive | inactive |  |  |  | inactive | inactive | inactive | inactive | inactive | inactive | inactive | inactive | inactive | inactive | inactive | inactive |
| Cc1ccc2ncccc2c1 | inactive | inactive | inactive | inactive | inactive | inactive | inactive | inactive | inactive | inactive |  | inactive | inactive | inactive | inactive |  | inactive | inactive | inactive |
| CCOc1cccc(N)c1 | inactive | inactive | inactive |  | inactive | inactive | inactive | inactive | inactive | inactive | inactive | inactive | inactive | inactive | inactive | inactive | inactive | inactive | inactive |
